# HSP90 inh: blocks HSP90-mediated luciferase refolding in reticulocyte lysate; 290,000 tested, 0.91% active; AID 1789; Rabbit reticulocyte lysate, luciferase refolding luminescence, 3 h; inhibition, % at 5.6 µM;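 active means inhibition above the screen-wide mean plus 3 SD, computed separately per campaign, cut at about 16% in these data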;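 further: 0% = DMSO wells and 100% = 60 µM geldanamycin wells; inhibitors lower the luminescence because luciferase stays unfolded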
# AHR act: activates the human aryl hydrocarbon receptor; P35869; AHR-responsive luciferase reporter cells, luminescence; activation, % at 5 µM; 320,000 tested, 2.5% active; AID 2796; in the data active means activation above about 47%;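 further: 0% = vehicle wells and 100% = reference agonist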
# HSF1 activator: increases HSF-1 driven luciferase reporter signal; 300,000 tested, 1.7% active; activation, % at 9 µM; NIH3T3-HGL HSF-1 luciferase reporter, MG132, 8 h; 100% = twice DMSO control signal; AID 504408;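 active means mean replicate activation of at least 50% with a set share of replicates each reaching 50%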;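 further: 0% = median of the neutral control wells and 100% = twice that signal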
# NR0B1 inh: inhibits human nuclear receptor DAX1; HEK293 Gal4-DAX1 luciferase reporter, luminescence; P51843; 340,000 tested, 0.99% active; inhibition, % at 6.75 µM;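 active means inhibition above the mean over all tested compounds plus 3 SD, cut at about 4.2% in these data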;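 further: 0% = DAX1-transfected cells with DMSO and 100% = empty-vector control cells with DMSO; inhibition shows as a rise in luminescence from relieved DAX1 repression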
# Target sequence (P51843 207-470 limits assumed): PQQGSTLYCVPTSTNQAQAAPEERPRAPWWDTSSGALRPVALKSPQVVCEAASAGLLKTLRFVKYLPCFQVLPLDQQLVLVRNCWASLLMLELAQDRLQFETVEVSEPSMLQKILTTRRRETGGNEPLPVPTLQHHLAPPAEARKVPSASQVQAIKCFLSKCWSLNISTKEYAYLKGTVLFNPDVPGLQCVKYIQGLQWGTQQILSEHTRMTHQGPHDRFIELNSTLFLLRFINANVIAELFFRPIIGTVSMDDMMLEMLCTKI
# HSF1 inh: HSF1 inhibition. NIH3T3-HGL HSE-luciferase, MG132-induced, luminescence 8 h; hits give low values. activity change, negative = inhibition, % at 7.5 µM (by protocol). 300,000 tested, 0.77% active;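 active means more than half of replicate wells show activity change below -50%, luminescence cut by over half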;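 further: luciferase reports HSF-1 transcriptional activity via heat shock element; 0% = median of DMSO wells and -100% = zero luminescence signal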
# FXN GAA850 act: increases GAA850 frataxin promoter reporter activity; HEK293 lucGAA850 FXN promoter luciferase reporter, 24 h; percent of 10 µM SAHA response; activation, % at 6 µM; 360,000 tested, 0.56% active;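 active means activation above the average of all compounds screened plus 3 SD, cutoff fixed separately per campaign, cut at about 7.5% in these data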;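 further: 0% = DMSO wells and 100% = 10 µM SAHA wells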
# Active calls of the source: *; ? = inconclusive; . = not tested or not shown. Sampled rows, rich in hits. Any-hit rate of the full collection: about 5.9%.
SMILES,HSP90 inh,AHR act,HSF1 activator,NR0B1 inh,HSF1 inh,FXN GAA850 act
CC(=O)c1sc2c(c1N)c(=O)[nH]c(=O)n2-c1ccccc1,0.5,-0.5,-8.4,0.2,1.0,1.4
Cc1nc(-c2ccc(NC(=O)c3ccc(Br)o3)cc2)cs1,7.2,-1.3,52.8*,1.0,23.9,1.3
Cc1ccc(S(=O)(=O)N(C)C)cc1NC(=O)CN1C(=O)NC2(CCc3ccccc32)C1=O (stereo unspecified),.,.,.,1.0,.,0.9
COc1ccc(-c2c(C)nc3c(-c4ccsc4)cnn3c2N)cc1,7.5,16.3,-21.2,5.2*,-18.6,6.9
CCOc1ccc(OCC)c(NC(=O)CCSCCc2ccccn2)c1,-0.8,4.5,-26.6,4.3*,-1.6,2.0
COc1ccc(C(=O)Nc2cccc3nc(C)ccc23)c(OC)c1,0.2,71.8*,1.2,-0.9,7.4,-0.1
Cc1ccc(C)c(NC(=O)CS(=O)(=O)c2cn(C)c3ccccc23)c1,0.6,8.1,54.2*,0.9,28.5,0.1
CCOC(=O)C1=C(COC(=O)c2cccnc2SC)NC(=O)NC1C (stereo unspecified),.,-1.8,.,-0.3,.,2.0
CCOCC(=O)Nc1c(C(=O)OCC)oc2ccccc12,-1.4,68.2*,14.9,-0.2,-4.4,4.8
Cc1ccc(COC(=O)CCCN=C2NS(=O)(=O)c3ccccc32)cc1,.,3.4,-9.7,-2.0,9.0,-0.9
COc1ccc(OC)c(/C=N/Nc2cc(C)nc(N3CCOCC3)n2)c1,6.0,67.8*,1.4,.,-19.2,0.9
CC[C@]12c3[nH]c4ccc(Cl)cc4c3CCN1C(=O)[C@@H](CC(=O)NCCC1=CCCCC1)C[C@@H]2C(=O)N1CCN(C(=O)C2CC2)CC1,.,.,.,-1.0,.,-0.3
COc1ccccc1/C=C1/SC(=S)N(C(C)C(=O)NC2C=CS(=O)(=O)C2)C1=O (stereo unspecified),6.3,4.0,63.8*,-0.3,10.5,-0.5
COc1ccc(NC(=O)c2oc3ccccc3c2NC(=O)C2CC2)c(OC)c1,1.4,55.2*,16.4,0.4,-10.7,0.5
Cc1cccc(/C(N)=N/OC(=O)Cc2cccc3ccccc23)c1,-4.4,6.3,29.8,-1.5,7.0,1.7
Cc1ccccc1CNC(=O)Nc1ccc(Cl)cc1,1.5,-0.2,?,5.5*,27.2,3.9
Cc1cccc(NC(=O)CSc2nnc(CNC(=O)c3ccco3)o2)c1,1.8,7.4,-3.1,0.4,-8.0,2.0
COc1ccccc1NS(=O)(=O)c1cc(C(=O)N2CCN(C/C=C/c3ccccc3)CC2)ccc1C,3.0,6.0,6.1,-0.5,1.6,-1.6
Cc1c(CN(C)Cc2cn(C)nc2-c2ccccc2F)[nH]c2ccccc12,4.0,48.0*,.,0.9,.,1.6
COc1ccc(NC(=O)c2ccccc2C)cc1,1.0,-0.1,27.3,6.3*,14.8,4.0
COc1cc(/C=N/NC(=S)Nc2cccc(C(=O)O)c2)ccc1O,8.5,-6.8,-49.7,-4.7,?,4.4
C=C(C)CNC(=S)N/N=C(\C)c1ccc(Cl)s1,7.1,15.9,5.2,0.4,6.5,4.9
O=C(Nc1ccc(F)c(F)c1)C1CCCCC1,.,3.9,.,0.0,.,0.4
Cc1ccc2nc(SCC(=O)NCc3ccc(F)cc3)[nH]c2c1,2.7,46.6,64.7*,-2.0,19.9,0.4
CC(C)NC(=O)CNc1ccc(C(F)(F)F)cc1[N+](=O)[O-],-3.3,52.4*,-8.9,1.1,-0.6,1.3
SMILES,HSP90 inh,AHR act,HSF1 activator,NR0B1 inh,HSF1 inh,FXN GAA850 act
COC(=O)c1cc(Br)ccc1N(Cc1cc(OC)cc(OC)c1)S(C)(=O)=O,.,9.3,.,2.2,.,0.0
CCN(CC)CCN1C(=O)c2oc3ccccc3c(=O)c2C1c1ccc(C)cc1 (stereo unspecified),-0.9,5.1,12.9,-0.8,2.2,2.7
CCCOc1ccc(/C(O)=C2/C(=O)C(=O)N(CCN(C)C)C2c2ccc(O)c(OC)c2)cc1 (stereo unspecified),7.2,.,-80.1,0.6,-76.9*,1.2
CN(CC1CCOCC1)C(=O)c1ccc2nc(Cc3cccc(Cl)c3)oc2c1,-6.6,0.7,-4.5,-0.9,6.1,0.9
Cc1ccc(CNC(=O)CNS(=O)(=O)c2ccc(Br)s2)cc1,3.0,-3.0,2.4,1.4,-3.1,0.9
CN(C)c1ccc(/C=N/N(CCO)C2=NS(=O)(=O)c3ccccc32)cc1,-3.7,27.1,-7.7,0.9,2.6,-0.3
COC(=O)C1C(=O)c2c([nH]c(C(=O)OC3CCCCCC3)c2C)CC1C (stereo unspecified),1.3,-0.3,30.5,1.0,13.9,4.0
Cc1cc(C)n(C(=O)c2c([N+](=O)[O-])c(C)nn2C)n1,-2.7,-3.5,-19.3,0.7,-8.4,-0.8
NC(=O)c1cc(Cc2ccccc2)sc1NC(=O)c1ccco1,-4.1,1.1,134.4*,2.1,93.7,5.2
Cc1ccc(N/N=C/c2ccncc2)cc1,10.9,50.8*,25.6,-0.3,7.5,4.5
OCCN(Cc1ccccc1)Cc1ccc(Cl)cc1Cl,-5.0,-0.5,35.6,0.3,11.3,-0.8
Cn1ccsc1=NC(=O)c1ccccc1OC(F)F,-2.3,71.3*,2.9,0.7,-5.9,1.4
Cc1ccc(C)c(NC(=O)c2cc(-c3cccnc3)nc3ccccc23)c1,-0.6,4.8,-15.5,6.3*,-1.1,-1.0
COc1ccc(C(=O)OCc2csc(C)n2)c(O)c1,0.2,6.8,64.8*,0.5,25.6,4.5
Cc1ccc(C(=O)Nc2cccc(Oc3ccccc3)c2)o1,8.5,-3.8,58.1*,0.8,22.3,2.3
CCC(=O)c1ccc(OCC(=O)OCC(=O)NCC2CCCCC2)cc1,.,-0.4,-2.4,1.7,-0.7,0.5
O=C(Cn1cnc2c(NCc3ccccc3)ncnc21)NCCCc1ccccc1,.,.,.,-0.1,.,0.3
COc1cccc(CC(NC(C)=O)C(=O)NC2CCN(c3nnnn3-c3ccccc3)CC2)c1 (stereo unspecified),-1.5,-0.1,15.3,4.3*,-2.3,-1.3
O=[N+]([O-])c1nn(-c2ccc3c(c2)OCCO3)n(O)c1=NCc1ccc(F)cc1,3.4,24.2,54.1*,0.2,22.7,1.6
COc1cc2c(C#Cc3cccnc3)c(-c3ccsc3)oc(=O)c2cc1OC,.,8.7,.,0.3,.,0.5
Cc1ccc(-c2nc3ccccc3c(=O)n2N)cc1,-2.5,35.8,6.8,0.1,9.6,0.0
Cc1cccc(-c2nc3cc(NC(=O)C4CCCO4)ccc3o2)c1 (stereo unspecified),5.0,2.2,-39.2,-2.9,-31.5,1.0
O=C(Nc1nc2c(F)cc(F)cc2s1)C1CC(=O)N(Cc2ccco2)C1 (stereo unspecified),2.0,59.9*,8.1,-0.2,4.5,3.3

# Bioassay records: PubChem, several laboratories
